FEN1 inhibitor: inhibitors of human flap endonuclease 1; Recombinant FEN1 flap cleavage, fluorescence, 15 min; Potency, µM (titrated, usually from 114 µM), for the others: at the top dose activity change, negative = inhibition, hits mostly inhibitors; 0.35% of 390,000 active; P39748; AID 588795; note: % is set by controls: 0 for no effect and ±100 for the full control effect; nearly all actives have a fitted effect of over 65% in size
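Read-out was taken twice, immediately and after 15 min, following addition of 50 nM substrate to 10 nM FEN1 that had sat with test compound for 15 min at room temperature. Curves came from a four-parameter Hill model.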
Pol kappa inh: inhibitors of human DNA polymerase kappa; 0.53% of 400,000 active; Q9UBT6; Potency, µM (series often up to 107 µM), for inactives: top-dose activity, negative = inhibition, actives largely listed as inhibitors; purified Pol kappa, fluorescent DNA synthesis assay, 10 min; note: % is set by controls: 0 for no effect and ±100 for the full control effect
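Pol kappa 10 nM + cpd, 15 min RT; start w/ substrate 50 nM final; fluorescence kinetic read, 0 and 10 min. Neg ctrl: buffer, no enzyme.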
POLH inh: DNA polymerase eta (human) inhibition | Q9Y253 | recombinant Pol eta, fluorescent DNA replication assay | Potency, µM (series often up to 114 µM), for the others: at the highest dose activity change, negative = inhibition, actives largely listed as inhibitors | 1.2% of 390,000 active | AID 588591; note: % is set by controls: 0 for no effect and ±100 for the full control effect
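Pol eta at 10 nM preincubated with compounds 15 min at room temperature; reaction started with fluorescent substrate (50 nM final) and read kinetically at 0 and 10 min.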
WRN helicase inh-1: blocks human WRN helicase; WRN helicase unwinding, fluorescent forked duplex, kinetic; Potency, µM (doses to about 114 µM), for the others: at the top dose activity change, negative = inhibition, actives largely listed as inhibitors; 0.46% of 360,000 active; note: % is set by controls: 0 for no effect and ±100 for the full control effect; nearly all actives have a fitted effect of over 55% in size
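WRN at 20 nM final was preincubated with compound for 15 min at room temperature; reaction started with 100 nM forked duplex oligonucleotide carrying fluorophore and quencher plus 2 mM ATP (final). Unwinding followed kinetically by red fluorescence (ex 525/em 598 nm).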
Pol iota inh: DNA polymerase iota (human) inhibition; Potency, µM (doses to about 115 µM), for the others: at the highest dose activity, negative = inhibition, usual class: inhibitors; Pol iota fluorescent replication assay, 10 min; 1% of 390,000 active; Q9UNA4; AID 588590
Target sequence (Q9UNA4 whole entry, looked up): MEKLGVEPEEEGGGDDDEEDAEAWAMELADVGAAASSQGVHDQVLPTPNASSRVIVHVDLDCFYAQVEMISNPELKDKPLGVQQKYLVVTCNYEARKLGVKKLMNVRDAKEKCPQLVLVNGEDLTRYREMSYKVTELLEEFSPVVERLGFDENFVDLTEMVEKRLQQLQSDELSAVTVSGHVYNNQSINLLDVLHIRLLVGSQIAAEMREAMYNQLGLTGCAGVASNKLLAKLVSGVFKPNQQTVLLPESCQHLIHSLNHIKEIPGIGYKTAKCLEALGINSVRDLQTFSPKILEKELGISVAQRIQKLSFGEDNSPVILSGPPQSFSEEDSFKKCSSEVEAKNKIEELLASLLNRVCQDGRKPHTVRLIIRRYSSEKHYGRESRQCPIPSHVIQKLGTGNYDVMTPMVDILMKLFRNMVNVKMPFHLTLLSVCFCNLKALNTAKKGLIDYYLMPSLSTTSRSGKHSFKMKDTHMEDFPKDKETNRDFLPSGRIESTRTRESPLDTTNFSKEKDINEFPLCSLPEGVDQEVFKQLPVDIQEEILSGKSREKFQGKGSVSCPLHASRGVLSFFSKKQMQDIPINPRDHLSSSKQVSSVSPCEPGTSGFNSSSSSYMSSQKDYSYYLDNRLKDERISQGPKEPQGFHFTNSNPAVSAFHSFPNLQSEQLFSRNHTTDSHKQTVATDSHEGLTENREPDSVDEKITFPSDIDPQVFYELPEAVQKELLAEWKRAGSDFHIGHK
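Fluorescent replication assay read twice, at 0 min and 10 min after adding 50 nM (final) substrate. Enzyme (10 nM) and compounds were first incubated 15 min at room temperature; enzyme-free buffer wells were negative controls.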
Pol beta inh: blocks human DNA polymerase beta activity. P06746. Pol beta primer extension/strand displacement, fluorescence kinetic. Potency, µM (titrated, usually from 114 µM), for the others: at the top dose activity change, negative = inhibition, actives largely listed as inhibitors. 1.3% of 340,000 active; note: % is set by controls: 0 for no effect and ±100 for the full control effect
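Values derive from four-parameter Hill fits of normalized kinetic data: reads at 0 and 10 min following addition of 50 nM substrate to 10 nM Pol beta preincubated 15 min with compound.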
WRN helicase inh-2: confirmation of human WRN helicase inhibitors; 63% of 610 active; Potency, µM (series often up to 57.1 µM), inactives show top-dose activity, negative = inhibition, actives largely listed as inhibitors; shares compounds with WRN helicase inh-1; WRN helicase DNA unwinding, fluorescence kinetic; note: nearly all actives have a fitted effect of over 65% in size
TO displacement: binds DNA, flagged in WRN inhibitor counterscreen. Potency, µM (doses to about 57.1 µM), for the others: at the top dose activity change, negative = inhibition, most hits filed as inhibitors. shares compounds with WRN helicase inh-1. 10% of 610 active. AID 720499. thiazole orange DNA binding displacement, fluorescence;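 note: drop in dye fluorescence marks compound binding to DNA; % is set by controls: 0 for no effect and ±100 for the full control effect; nearly all actives have a fitted effect of over 60% in size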
BLM counter: counter-screen for WRN helicase inhibitors: human BLM helicase inhibition. shares compounds with WRN helicase inh-1. Recombinant BLM helicase DNA unwinding, red fluorescence. Potency, µM (highest dose often 57.1 µM), for the others: at the highest dose activity change, negative = inhibition, actives largely listed as inhibitors. 60% of 610 active. AID 720503; note: nearly all actives have a fitted effect of over 60% in size
* = called active by the depositor; ? = inconclusive; . = no result given; [ ] = another dose, or the depositor's remark. In the library only some 2.4% were active in any assay of this set; here they are far more common. Calls come from the whole dose curve; as a rule, active = well fitted curve in the direction sought with a large enough effect; inconclusive = small, poorly fitted or top-dose-only effect, or another doubt; inactive = no such curve, though single readings can be large; an effect the other way counts as inactive or inconclusive. Potency is the fitted concentration of half-maximal effect.

SMILES	FEN1 inhibitor	Pol kappa inh	POLH inh	WRN helicase inh-1	Pol iota inh	Pol beta inh	WRN helicase inh-2	TO displacement	BLM counter
COc1cc(/C=C2\SC(=O)NC2=O)ccc1Oc1ccc([N+](=O)[O-])cn1	-8.3%	-8.0%	-9.1%	-8.6%	40.8%	0.0%	.	.	.
C=CCOc1cccc(C(=O)N2CCC(CCC(=O)NC3CC3)CC2)c1	20.4%	-7.2%	-14.3%	8.1%	?	1.9%	.	.	.
COc1cc(-c2oc3cc(O)cc(O)c3c(=O)c2O[C@@H]2O[C@H](CO)[C@@H](O)[C@H](O)[C@H]2O)cc(OC)c1O	.	-7.4%[60.1 µM]	.	.	.	.	.	.	.
Cc1ccc(C)c(N2CCN(C(=O)CCn3c(=O)c4cccn4c4cccnc43)CC2)c1	-16.7%	-12.6%	-11.6%	.	11.6%	-2.8%	.	.	.
O=C(Nc1ccc(NC(=O)c2cccs2)cc1)c1ccc(Br)o1	-3.9%	-34.3%	?	?	?	?	?	-9.2%	9.61µM*
C[C@@H]1CCCCO[C@@H](CN(C)S(=O)(=O)c2cn(C)cn2)[C@@H](C)CN([C@H](C)CO)C(=O)c2cc(NC(=O)Nc3ccc(C(F)(F)F)cc3)ccc2O1	.	.	-10.1%	2.6%	.	.	.	.	.
O=C1/C(=C/c2ccc(O)c([N+](=O)[O-])c2)SC(=S)N1Cc1ccccc1	-15.2%	-4.9%	?	-10.5%	32.2%	-3.1%	.	.	.
CC1=C(C)CS(=O)N(S(=O)(=O)c2ccc(Cl)cc2)C1 (centres undefined)	-27.9%	-2.3%	-2.8%	12.6µM*	?	-2.0%	-29.7%	2.5%	?
O=S(=O)(Cc1ccccc1)N(O)c1ccccc1	-20.8%	-3.9%	-7.0%	?	71.1%	9.3%	0.9%	-6.8%	0.1%
O=C(O)c1cc2ccccc2c2c1C(=O)c1ccccc1-2	.	.	-4.9%	-11.7%	.	.	.	.	.
COC1=C(OC)C(=O)C(Sc2ccc3ccccc3c2)=CC1=O	5.3%	-8.0%	-19.8%	20µM*	?	.	8.6%	-8.1%	-6.4%
CSc1cccc(NS(=O)(=O)c2ccc(-c3coc(C)n3)cc2)c1	8.9%	1.9%	-14.2%	-11.8%	27.9%	6.0%	.	.	.
COc1cccc(/C=C2/CCC(CN(C)C)C2=O)c1 (centres undefined)	1.2%	-3.5%	?	12.6µM*	?	.	-25.6%	-13.8%	?
N#CC1C(=O)c2ccccc2C1c1ccccc1 (centres undefined)	0.9%	-8.3%	12.1%	12.6µM*	?	.	-13.7%	2.4%	-14.7%
O=C(/C=C/c1ccccc1)NC(=S)Nc1ccccc1O	-2.1%	-1.4%	-2.0%	-12.2%	-26.4%	16.7%	.	.	.
CSc1cc2c(s1)c1cnn(Cc3cccc(N)c3)c(=O)c1n2C	.	.	.	.	.	.	-12.2%	-7.7%	?
CCN1CCC(O)(/C=C/c2ccc(C(C)C)cc2)C(C(=O)/C=C/c2ccc(C(C)C)cc2)C1 (centres undefined)	-25.3%	-14.6%	-19.7%	15.8µM*	1.0%	.	-27.9%	-29.6%	?
O=C1C(=Cc2cn(-c3ccccc3)nc2-c2ccc(OCc3ccccc3)cc2)SC(=S)N1CCS(=O)(=O)O	.	.	.	25.1µM*	.	.	10.8µM*	-29.1%	6.81µM*
CC1=C([N+](=O)[O-])C(c2ccc3c(c2)OCO3)N(C)C(=O)N1C (centres undefined)	-8.0%	-14.4%	-14.9%	?	28.0%	-1.2%	-6.4%	-1.3%	-13.5%
ClC(Cl)(c1nnnn1-c1ccccc1)c1nnnn1-c1ccccc1	50.1µM*	-4.9%	2.0%	6.31µM*	14.1µM*	3.2%	?	1.9%	?
COc1ccc(NC(=O)c2cc3ccccc3cc2OC)cc1OC	-25.7%	-13.7%	-11.6%	-6.0%	-21.0%	28.7%	.	.	.
N#C/C(=C\c1sc(N2CCOCC2)nc1-c1ccccc1)C(=O)Nc1cccc2ccccc12	.	.	.	.	.	35.1%	.	.	.
C=CCNc1nc(NCc2ccc(NC(C)=O)cc2)c2sc(-c3ccccc3)cc2n1	.	.	.	2.6%	.	.	.	.	.
CC(=O)Nc1ccc(NC(=O)CCCCCn2nnc3ccccc3c2=O)cc1	-11.9%	-10.4%	8.8%	6.9%	-8.4%	2.3%	.	.	.
COc1ccccc1CCNC(=O)Cn1ccc2cc(S(=O)(=O)N3CCCC3)ccc21	0.5%	-12.4%	-6.6%	-13.6%	25.1%	2.8%	.	.	.
CSc1nnc(CNC(=O)c2ccccc2)n1-c1cccc(C)c1	3.5%	-1.9%	-13.9%	1.4%	-14.0%	39.9%	.	.	.
Cc1ccc2nc(CCl)[n+]([O-])c(-c3ccccc3)c2c1	4.6%	-6.5%	-9.7%	79.4µM*	-16.4%	19.0%	-1.2%	-1.8%	-10.7%
O=C(/C=C/c1cccc2ccccc12)c1ccncc1	-11.1%	-3.1%	?	?	-1.1%	6.9%	-16.5%	-10.9%	-13.9%
CC1CCN(C(=O)COC(=O)c2ccc(N3CCCC3=O)cc2)CC1	10.4%	-13.0%	-27.1%	1.4%	26.1%	.	.	.	.
Cc1ccc(-c2[nH]c(-c3ccc(C(=O)O)cc3)nc2-c2ccccc2)cc1	-6.7%	-19.8%	-3.2%	?	-2.0%	3.2%	24.1µM*	-28.2%	?

Bioassay records as filed in PubChem.
